Source: ChEMBL document CHEMBL4513216, “Probing the Open Global Health Chemical Diversity Library for Multistage-Active Starting Points for Next-Generation Antimalarials” (ACS Infect Dis, 2020)
Out of some 69,000 compounds screened, about 8,600 (12%) showed an effect of 50% or more. For the sample, strong results were picked, then their nearest neighbours and some compounds at random.

The compounds below were run on Plasmodium berghei (assay: Screen against P. berghei liver stage (PbLuc), transformed with Luciferase, at 10uM). Settings: tested at 10 uM.
Type: functional, HepG2
Compound `CN1CC(C(=O)NCCc2ccc(Br)cc2F)CC1=O` (stereo unspecified) has an INHIBITION of -57%. With `c1cc(CNCc2ccnc(N3CCCC3)c2)c2c(c1)OCCCO2` the INHIBITION was 98.3%. For `Cc1cc(C(=O)N2CCCC(n3cncn3)C2)on1` (stereo unspecified), the INHIBITION was -23.9%. With `O=C(NCc1ccccn1)C1CN(c2nc3ccccc3s2)CCN1` (stereo unspecified) the INHIBITION was 58.2%. With `Cc1cc(CS(=O)(=O)C(C)c2ccc(F)cc2)on1` (stereo unspecified) the INHIBITION was -41%. With `COc1ccc(C(=O)C2CCCN(c3cc(OC)ncn3)C2)c(C)c1` (stereo unspecified) the INHIBITION was 91.8%. Compound `Cc1nc(NC2CCCCC2)cc(C2CCCNC2)n1` (stereo unspecified) has an INHIBITION of 28.3%. Compound `Cc1cc(-c2cnc(NCc3ccccn3)nc2C(C)C)on1` has an INHIBITION of 24.4%. Compound `O=C(CCCOc1ccccc1F)Nc1cc[nH]n1` has an INHIBITION of 11.5%. `COc1c(CNC2CCc3ccccc32)c(C(C)C)nn1C` (stereo unspecified) gave an INHIBITION of 11.2%. For `Cc1cccc2c1NC1(CCCC1)NC2=O`, the INHIBITION was 45.2%. Work on `Cc1nc(CNC(C)c2ccc(OCC(=O)NC3CC3)cc2)cs1` (stereo unspecified) yielded an INHIBITION of 33.7%. For `CC[C@@H](Cn1ncc2ccccc2c1=O)NC(=O)c1cnc(C)cn1`, the INHIBITION was -20.6%. Work on `O=C(CN1C[C@@H]2CC[C@H]1CN(Cc1ccccn1)C2)NCc1cccs1` yielded an INHIBITION of 51.1%. In the case of `Cc1ccc(CC(=O)N2CCN(CC(O)c3ccccc3)CC2)cn1` (stereo unspecified), the INHIBITION is reported as 42.7%. Work on `CCCn1nc2c(cc1=O)CN(Cc1nc(C)c3ccccc3n1)CC2` yielded an INHIBITION of 34.6%. Compound `O=S1(=O)NC[C@H]2CCN(Cc3ccccc3)CC[C@H]21` has an INHIBITION of 12.7%. `Cc1ccccc1N1CCCN(C(=O)c2cn(C)c3ccccc23)CC1` showed an INHIBITION of -2.13%. In the case of `COCC(=O)N1Cc2nccn2CC(COc2cccnc2)C1` (stereo unspecified), the INHIBITION is reported as 29.3%. In the case of `CCC1=N[C@@]2(CC[C@@H]3CN(Cc4ccc(F)cc4)C[C@@H]32)C(=O)N1C`, the INHIBITION is reported as 62%. `COC(=O)c1cccc(NCC(=O)NC(N)=O)c1` gave an INHIBITION of -5.92%. For `Clc1snnc1CN1CCN(c2nccs2)CC1`, the INHIBITION was 57.3%. Work on `Cc1nc2ccc(C(=O)N3C[C@@H](O)[C@H](N4CCN(C)CC4)C3)cc2[nH]1` yielded an INHIBITION of 46%. `COc1ccccc1OCCNCCn1cccn1` showed an INHIBITION of 19.4%. In the case of `CN(Cc1n[nH]c2c1CCCC2)C(=O)c1cccc(CCC(C)(C)O)c1`, the INHIBITION is reported as 48.5%. In the case of `CCn1ccnc1CN1CCN(CCc2ccncc2)CC1C` (stereo unspecified), the INHIBITION is reported as 24.7%. Compound `CCC(C)N(Cc1cccnc1)Cc1cc2c(cc1Cl)OCO2` (stereo unspecified) has an INHIBITION of 58.5%. With `Cc1ccc(-c2noc(CN3CCC(c4ccn[nH]4)CC3)n2)cc1` the INHIBITION was 12.8%. With `CC(=O)c1cnc(N(C)Cc2cc(C)cc(C)n2)nc1C` the INHIBITION was 28.5%. `CCN(CC)S(=O)(=O)c1cccc(C(=O)N(C)Cc2ccsc2)c1` gave an INHIBITION of -61.4%. For `Cc1[nH]c2ccc(CNc3cc(C(N)=O)ccn3)cc2c1C`, the INHIBITION was 16.9%. `Cc1ncsc1CCC(=O)NCc1csc(N2CCCC2)n1` gave an INHIBITION of -20.8%. Work on `CN(C)c1nccc(C2CCN(C3CCCCC3O)CC2)n1` (stereo unspecified) yielded an INHIBITION of 27.6%. For `Cc1nc(NC(=O)NCc2cccnc2NCCN(C)C)sc1C`, the INHIBITION was 37.7%. Work on `O=S(=O)(NCCCn1cncn1)c1ccc2c(c1)OCCCO2` yielded an INHIBITION of 49%. `N#Cc1ccc(CN2CCCN(CCCn3cncn3)CC2)cc1` was tested, and the INHIBITION was 56.5%. `CCOC1CC2(CCN(C(=O)COC)CC2)c2cc(F)ccc21` (stereo unspecified) was tested, and the INHIBITION was 19.8%. `O[C@H]1CCCC[C@@H]1N1CCN(CCCc2ccc3c(c2)OCO3)CC1` gave an INHIBITION of 53.8%. `CN(CC(=O)Nc1ccncc1)C1CCCN(c2cccnn2)C1` (stereo unspecified) was tested, and the INHIBITION was 4.52%. In the case of `Cc1ncccc1CNC1CCCN(Cc2noc(C3CC3)n2)C1` (stereo unspecified), the INHIBITION is reported as 46.2%. Work on `COCCN1CCCC12CCN(C(=O)CC1CCCC1)CC2` yielded an INHIBITION of 32.4%. Work on `CC(C)C1CN(S(=O)(=O)N2CCCC2)CCCN1Cc1ccc(F)cc1` (stereo unspecified) yielded an INHIBITION of 65.3%. `O=C(c1n[nH]c(=O)c2ccccc12)N1CCCCC1c1ccn[nH]1` (stereo unspecified) showed an INHIBITION of 40.9%. Work on `Cc1cnc(C(=O)NC(CN2CCCC2=O)c2ccccc2)cn1` (stereo unspecified) yielded an INHIBITION of -15.543%. In the case of `CN(CC1CCCCO1)C(=O)c1ccnc(OC2CCC2)c1` (stereo unspecified), the INHIBITION is reported as 9.48%. For `Cc1cccnc1N1CCN(C(=O)C(C)n2ccnc2C(C)C)CC1` (stereo unspecified), the INHIBITION was 17.9%. In the case of `O=C(O)c1nnn(-c2ccc(Cl)c(C(F)(F)F)c2)c1-c1ccncc1`, the INHIBITION is reported as -5.59%. Work on `Cc1ccccc1-n1ncc2c(=O)n(CCN3CCCCC3)cnc21` yielded an INHIBITION of -51.1%. For `Cn1c(CN2CCCC2)nnc1C1CCCN(C(=O)N2CCOCC2)C1` (stereo unspecified), the INHIBITION was 5.78%. With `O=C(NCCc1ccco1)Nc1cc(C(F)(F)F)c[nH]c1=O` the INHIBITION was 4.8%. `C[C@@H]1C(=O)NC[C@H]2CN(Cc3ccsc3)C[C@H]21` was tested, and the INHIBITION was 27.4%. In the case of `C=C(C)COc1ccccc1CNC(CC)c1ccnn1C` (stereo unspecified), the INHIBITION is reported as 36.7%. `c1cc(CN2CCCC2c2noc(C3CC3)n2)on1` (stereo unspecified) gave an INHIBITION of 37.4%. Work on `Cc1cc2n(n1)CCN(c1nc(N(C)C)nc3c1CCNC3)C2` yielded an INHIBITION of 57.6%. With `Fc1ccc(CN2CCC(c3nccnc3-n3ccnc3)CC2)cc1` the INHIBITION was 37%. `CC(c1ccncc1)N(C)C(=O)NCCOc1ccc(C#N)cc1` (stereo unspecified) showed an INHIBITION of 34.7%. With `Cc1cc(NCC(C)C)ccc1C(=O)N(C)C` the INHIBITION was 21.5%. `Cc1ccc(N2CCC3(CCN(C(=O)c4ccsc4)CC3)CC2)nn1` gave an INHIBITION of 9.63%. `O=C(c1ccc[nH]1)N1CCc2ncc(Cn3cccn3)n2CC1` showed an INHIBITION of 25.6%. Compound `O=C(CN1CCCCC1)Nc1ncc(Br)cc1Br` has an INHIBITION of 27.8%. With `O=C1NC2(CCN(C(=O)Cc3ccsc3)CC2)CC1c1ccccc1` (stereo unspecified) the INHIBITION was -4.88%. `CCCS(=O)(=O)NCC1OCCc2cn(CC3CCOCC3)nc21` (stereo unspecified) was tested, and the INHIBITION was 55.5%. `O=S(=O)(N1CCCC1)N1C[C@@H](c2cccc(F)c2)[C@@H]2NCCCCC[C@H]21` showed an INHIBITION of 43.6%. With `CC(C)c1sc(Cl)nc1C(=O)N1CCN(c2ccccc2)CC1` the INHIBITION was -1.23%. In the case of `CC(=O)N1[C@H](Cn2cncn2)C[C@@H]2CN(Cc3cccnc3)CC[C@@H]21`, the INHIBITION is reported as 35.4%. In the case of `CC(c1nc(C2CC2)no1)N1CCN(CCCN2CCCC2=O)CC1` (stereo unspecified), the INHIBITION is reported as -2.53%.
